Experimental data from PubChem BioAssay (Tox21).
Unmarked numbers belong to inactive results. Activity calls are given as the source filed them. Unless noted, calls follow the shape of the full dose curve.

Biological target: Estrogen receptor (Homo sapiens) (UniProt P03372)
Test: qHTS assay to identify small molecule antagonists of the estrogen receptor alpha (ER-alpha) signaling pathway (AID 743069; active = well fitted curve in the direction sought with a large enough effect in the signal ratio in the repeat runs, not every such curve was filed as active; inconclusive = weak or mixed curves, or effect the other way; inactive = no such curve, though single readings can be large or run the other way; the % refers to the signal ratio)
Conditions: HEK293 ER-alpha-UAS-bla, beta-lactamase ratio, antagonist mode; series mostly up to 69.4 µM; activity, negative = inhibition: at the top concentration
Summary of the method: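 Antagonist mode: compounds in DMSO were co-added with 17beta-estradiol to ER-alpha-bla HEK293 cells (2% charcoal-stripped serum) and left 18 h at 37C. Reporter inhibition was measured as FRET fluorescence after 2 h LiveBLAzer substrate at room temperature.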
% is scaled to controls: 0 for no effect and ±100 for the full control effect.

Chain of Estrogen receptor (Homo sapiens) (P03372 whole entry, looked up): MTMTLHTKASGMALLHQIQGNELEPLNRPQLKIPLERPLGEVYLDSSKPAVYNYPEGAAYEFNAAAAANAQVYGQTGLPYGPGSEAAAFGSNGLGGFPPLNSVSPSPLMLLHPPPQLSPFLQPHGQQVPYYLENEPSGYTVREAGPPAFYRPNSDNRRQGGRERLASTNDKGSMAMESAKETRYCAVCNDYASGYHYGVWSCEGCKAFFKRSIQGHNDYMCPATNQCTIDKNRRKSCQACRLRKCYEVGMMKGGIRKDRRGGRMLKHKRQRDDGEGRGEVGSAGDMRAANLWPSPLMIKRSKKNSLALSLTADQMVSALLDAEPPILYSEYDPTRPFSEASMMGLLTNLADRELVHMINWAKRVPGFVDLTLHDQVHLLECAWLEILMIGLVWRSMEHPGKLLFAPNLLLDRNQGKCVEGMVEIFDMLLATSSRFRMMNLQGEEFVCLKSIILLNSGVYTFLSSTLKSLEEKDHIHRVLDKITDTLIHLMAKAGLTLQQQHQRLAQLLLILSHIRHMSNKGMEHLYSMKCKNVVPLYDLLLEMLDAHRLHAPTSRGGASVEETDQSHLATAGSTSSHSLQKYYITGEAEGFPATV

Row | Compound | activity, negative = inhibition [%]
1 | CNC[C@@H]1CC[C@@H](N)[C@@H](O[C@H]2[C@H](O)[C@@H](O[C@H]3OC[C@](C)(O)[C@H](NC)[C@H]3O)[C@H](N)C[C@@H]2N)O1 | -15.1
2 | Cc1cc(-c2ccc(N=Nc3c(S(=O)(=O)O)cc4cc(S(=O)(=O)O)cc(N)c4c3O)c(C)c2)ccc1N=Nc1c(S(=O)(=O)O)cc2cc(S(=O)(=O)O)cc(N)c2c1O | -14.4
3 | C#CCC(Cc1cnc2nc(N)nc(N)c2n1)c1ccc(C(=O)N[C@@H](CCC(=O)O)C(=O)O)cc1 (some centres undefined) | -24.9
4 | CO[C@H]1[C@@H](O)[C@H](N)[C@@H](O[C@H]2O[C@H]([C@H](C)N)CC[C@H]2N)[C@H](O)[C@@H]1N(C)C(=O)CN | -13.6
5 | CN[C@H]1CCc2cc(OC)c(OC)c(OC)c2-c2ccc(OC)c(=O)cc21 | -22.1
6 | COc1cc(/C=C/C(=O)N2CCN(CC(=O)N3CCCC3)CC2)cc(OC)c1OC | -8.76
7 | O=C(OCc1ccccc1)c1cccnc1 | -20.6
8 | O=c1[nH]cnc2[nH]cc(CN3CCCCC3)c12 | -25.8
9 | O=C[C@H](O)[C@@H](O)[C@H](O[C@H]1O[C@H](CO)[C@@H](O[C@H]2O[C@H](CO)[C@@H](O)[C@H](O)[C@H]2O)[C@H](O)[C@H]1O)[C@H](O)CO | -6.06
10 | OCC(O)COc1ccc(Cl)cc1 (centres undefined) | -9.7
11 | Nc1ccn(C[C@@H](CO)OCP(=O)(O)O)c(=O)n1 | -22.6
12 | CCCCCCCCCCCCCCCCCC(=O)OCCO | -10.7
13 | Nc1nc2[nH]cc(CCc3ccc(C(=O)N[C@@H](CCC(=O)O)C(=O)O)cc3)c2c(=O)[nH]1 | 21
14 | C[N+](C)(CCCCCC[N+](C)(C)C1c2ccccc2-c2ccccc21)C1c2ccccc2-c2ccccc21 | -16.4
15 | CCOc1ccc(N=C(C)Nc2ccc(OCC)cc2)cc1 | -6.89
16 | CCCCCCCCCCCCCCCC(=O)OC[C@@H](COP(=O)([O-])OCC[N+](C)(C)C)OC(=O)CCCCCCCCCCCCCCC | -13.8
17 | c1ccc2c(CCC3CCNCC3)c[nH]c2c1 | -4.24
18 | COc1cc(S(C)=O)ccc1-c1nc2ncccc2[nH]1 (centres undefined) | -3.71
19 | Cc1onc(-c2ccccc2)c1C(=O)N[C@@H]1C(=O)N2[C@@H]1SC(C)(C)[C@@H]2C(=O)O | -14.4

System: not listed separately
Test: qHTS assay to identify small molecule antagonists of the estrogen receptor alpha (ER-alpha) signaling pathway - cell viability counter screen (AID 743074);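 also: HEK293 cells carrying ER-alpha-UAS-bla reporter stimulated with 17beta-estradiol; nearly all actives have a fitted effect of over 45% in size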
Conditions: ERalpha-bla HEK293 viability, CellTiter-Glo luminescence, 18 h; series mostly up to 69.4 µM; activity, negative = cytotoxicity: at the top concentration

Row | Compound | activity, negative = cytotoxicity
20 | CCc1ccc(S(=O)(=O)O)cc1 | -12.1%
21 | CCCCC(O)c1ccccc1 (centres undefined) | 7.98%
22 | CC(=O)N[C@@H]1C(O[C@H]2O[C@H](C(=O)O)C(O)[C@H](O)[C@H]2O)[C@H](O)[C@@H](CO)O[C@H]1O[C@@H]1C(C(=O)O)O[C@@H](O[C@H]2[C@H](O)[C@@H](CO)OC(O)[C@@H]2NC(C)=O)[C@H](O)[C@H]1O (some centres undefined) | -18.1%
23 | C=CCN1CCCC1CNC(=O)c1cc(S(N)(=O)=O)cc(OC)c1OC (centres undefined) | -4.88%
24 | Nc1ccn(C[C@@H](CO)OCP(=O)(O)O)c(=O)n1 | 16.7%
25 | CC(=O)[C@@]1(O)CC[C@H]2[C@@H]3C=C(Cl)C4=CC(=O)[C@@H]5C[C@@H]5[C@]4(C)[C@H]3CC[C@@]21C | -23.9%
26 | COC(=O)[C@@H](N)CS | -8.64%
27 | C=C1c2c(Cl)ccc(O)c2C(O)=C2C(=O)[C@]3(O)C(O)=C(C(N)=O)C(=O)[C@@H](N(C)C)[C@@H]3[C@@H](O)[C@H]12 | 11.1% [at 32.6 µM]
28 | NC(=S)N=Nc1ccc(NN=C(N)N)cc1 | -6.91%
29 | O=c1oc2cc(O)ccc2s1 | 17.8%
30 | CCN(CC)CCOC(=O)c1cccnc1 | 6.94%
31 | O=C1NCCN1c1ncc([N+](=O)[O-])s1 | 15.2% [at 32.6 µM]
32 | C=CCCCCCCCCC(=O)OC | 8.79%
33 | Cc1c(O)cc2c(c1C)O[C@](C)(CCC[C@H](C)CCC[C@H](C)CCCC(C)C)CC2 | -8.2%
34 | CCOC(=O)Nc1ccc2c(c1)N(C(=O)CN(C)C)c1ccccc1CC2 | -6.06%
35 | CC(=O)N(CC(C)C(=O)O)c1c(I)cc(I)c(N)c1I (centres undefined) | 18.5% [at 32.6 µM]
36 | CC(=O)N[C@@H](CC(=O)N[C@@H](CCC(=O)O)C(=O)O)C(=O)O | 13.1%
37 | CO/N=C(\C(=O)N[C@@H]1C(=O)N2C(C(=O)O)=C(CSC(=O)c3ccco3)CS[C@H]12)c1csc(N)n1 | 13%
38 | CCCc1ccc(C(=O)O)cc1 | 3.36%
39 | N[C@H](CC(=O)O)C(=O)O | 9.21%

Biological target: Estrogen receptor (Homo sapiens) (UniProt P03372)
Test: qHTS assay to identify small molecule agonists of the estrogen receptor alpha (ER-alpha) signaling pathway (AID 743075);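 also: HEK293 GripTite cells with ER-alpha and UAS-driven beta-lactamase reporter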; also: potency is read from the fitted curve at half-maximal effect
Conditions: HEK293 ER-alpha-UAS-bla, beta-lactamase FRET ratio, 18 h; series mostly up to 70.1 µM; activation: at the top concentration

Row | Compound | activation | Potency
40 | CNC[C@@H]1CC[C@@H](N)[C@@H](O[C@H]2[C@H](O)[C@@H](O[C@H]3OC[C@](C)(O)[C@H](NC)[C@H]3O)[C@H](N)C[C@@H]2N)O1 | -0.926% | 
41 | CCc1ccc(S(=O)(=O)O)cc1 |  | 4.77 µM [inconclusive] (active)
42 | Cc1cc(-c2ccc(N=Nc3c(S(=O)(=O)O)cc4cc(S(=O)(=O)O)cc(N)c4c3O)c(C)c2)ccc1N=Nc1c(S(=O)(=O)O)cc2cc(S(=O)(=O)O)cc(N)c2c1O | 7.22% | 
43 | C#CCC(Cc1cnc2nc(N)nc(N)c2n1)c1ccc(C(=O)N[C@@H](CCC(=O)O)C(=O)O)cc1 (some centres undefined) | 2.73% | 
44 | CO[C@H]1[C@@H](O)[C@H](N)[C@@H](O[C@H]2O[C@H]([C@H](C)N)CC[C@H]2N)[C@H](O)[C@@H]1N(C)C(=O)CN | 3.46% | 
45 | CCCCC(O)c1ccccc1 (centres undefined) | 5.63% | 
46 | COc1cc(/C=C/C(=O)N2CCN(CC(=O)N3CCCC3)CC2)cc(OC)c1OC | 1.19% | 
47 | O=C(OCc1ccccc1)c1cccnc1 | 2.71% | 
48 | O=c1[nH]cnc2[nH]cc(CN3CCCCC3)c12 | -0.957% | 
49 | CC(=O)N[C@@H]1C(O[C@H]2O[C@H](C(=O)O)C(O)[C@H](O)[C@H]2O)[C@H](O)[C@@H](CO)O[C@H]1O[C@@H]1C(C(=O)O)O[C@@H](O[C@H]2[C@H](O)[C@@H](CO)OC(O)[C@@H]2NC(C)=O)[C@H](O)[C@H]1O (some centres undefined) | -3.03% | 
50 | O=C[C@H](O)[C@@H](O)[C@H](O[C@H]1O[C@H](CO)[C@@H](O[C@H]2O[C@H](CO)[C@@H](O)[C@H](O)[C@H]2O)[C@H](O)[C@H]1O)[C@H](O)CO | 3.28% | 
51 | OCC(O)COc1ccc(Cl)cc1 (centres undefined) | -0.432% | 
52 | C=CCN1CCCC1CNC(=O)c1cc(S(N)(=O)=O)cc(OC)c1OC (centres undefined) | -1.04% | 
53 | CC(=O)[C@@]1(O)CC[C@H]2[C@@H]3C=C(Cl)C4=CC(=O)[C@@H]5C[C@@H]5[C@]4(C)[C@H]3CC[C@@]21C | 1.74% | 
54 | COC(=O)[C@@H](N)CS | 2.52% | 
55 | CCCCCCCCCCCCCCCCCC(=O)OCCO | -1.87% | 
56 | C=C1c2c(Cl)ccc(O)c2C(O)=C2C(=O)[C@]3(O)C(O)=C(C(N)=O)C(=O)[C@@H](N(C)C)[C@@H]3[C@@H](O)[C@H]12 | -3.64% [at 32.9 µM] | 
57 | NC(=S)N=Nc1ccc(NN=C(N)N)cc1 | -4.8% | 

Row | Compound | activation | Potency
58 | O=c1oc2cc(O)ccc2s1 | 4.06% | 
59 | Nc1nc2[nH]cc(CCc3ccc(C(=O)N[C@@H](CCC(=O)O)C(=O)O)cc3)c2c(=O)[nH]1 | 8.95% | 
60 | CCN(CC)CCOC(=O)c1cccnc1 | 0.786% | 
61 | C[N+](C)(CCCCCC[N+](C)(C)C1c2ccccc2-c2ccccc21)C1c2ccccc2-c2ccccc21 | -1.92% | 
62 | O=C1NCCN1c1ncc([N+](=O)[O-])s1 | -0.977% [at 32.9 µM] | 
63 | CCOc1ccc(N=C(C)Nc2ccc(OCC)cc2)cc1 | -1.96% | 
64 | CCCCCCCCCCCCCCCC(=O)OC[C@@H](COP(=O)([O-])OCC[N+](C)(C)C)OC(=O)CCCCCCCCCCCCCCC | 1.74% | 
65 | C=CCCCCCCCCC(=O)OC | -0.137% | 
66 | Cc1c(O)cc2c(c1C)O[C@](C)(CCC[C@H](C)CCC[C@H](C)CCCC(C)C)CC2 | 2.64% | 
67 | c1ccc2c(CCC3CCNCC3)c[nH]c2c1 | -3.29% | 
68 | CC(=O)N(CC(C)C(=O)O)c1c(I)cc(I)c(N)c1I (centres undefined) | -0.519% [at 32.9 µM] | 
69 | COc1cc(S(C)=O)ccc1-c1nc2ncccc2[nH]1 (centres undefined) | -0.721% | 
70 | CC(=O)N[C@@H](CC(=O)N[C@@H](CCC(=O)O)C(=O)O)C(=O)O | 5.27% | 
71 | CO/N=C(\C(=O)N[C@@H]1C(=O)N2C(C(=O)O)=C(CSC(=O)c3ccco3)CS[C@H]12)c1csc(N)n1 | 0.823% | 
72 | Cc1onc(-c2ccccc2)c1C(=O)N[C@@H]1C(=O)N2[C@@H]1SC(C)(C)[C@@H]2C(=O)O | -0.935% | 
73 | CCCc1ccc(C(=O)O)cc1 | -2.07% | 
74 | N[C@H](CC(=O)O)C(=O)O | -0.675% | 
